# Measured values from PubChem BioAssay AID1159580 (chemical genetic matrix, 2015).
# Out of some 5,500 compounds screened, about 2,000 (36%) were called active. Inconclusive results (about 18%) are left out. The list shows a part of the results. Values without a mark were called inactive. No stated cut-off is given here; in the data, active means normalized growth mostly below about 0.91 (no sharp cut-off); inconclusive means no clear call, values can overlap the other calls; inactive means mostly above about 0.92.
# Experiment: chemical genetic growth profiling, strain panel (AID 1159580);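 further: tested at 20 µM; growth read once vehicle control cultures reached saturation at 30 °C; 1 = growth at the plate median or of vehicle wells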
# Details: S. cerevisiae deletion strains, growth OD
smiles,measurement,setting,value
CC1(C)C=CC(=O)[C@@]2(C)C1CC(=O)[C@]1(C)C2CC[C@@]2(C)[C@H](c3ccoc3)OC(=O)C3OC321 (stereo partly drawn),normalized growth,"locus YAL021C, strain ccr4, stronger effect = lower value",0.977
same,normalized growth,"locus YAL026C, strain drs2, stronger effect = lower value",1
same,normalized growth,"locus YAL030W, strain snc1, stronger effect = lower value",0.995
same,normalized growth,"locus YBL061C, strain skt5, stronger effect = lower value",0.998
same,normalized growth,"locus YBR009C, strain hhf1, stronger effect = lower value",0.984
same,normalized growth,"locus YBR021W, strain FUR4, stronger effect = lower value",1
same,normalized growth,"locus YBR023C, strain chs3, stronger effect = lower value",0.983
same,normalized growth,"locus YBR171W, strain sec66, stronger effect = lower value",1.01
same,normalized growth,"locus YBR229C, strain ROT2, stronger effect = lower value",0.944
same,normalized growth,"locus YBR231C, strain swc5, stronger effect = lower value",1
same,normalized growth,"locus YBR279W, strain paf1, stronger effect = lower value",0.988
same,normalized growth,"locus YCL011C, strain gbp2, stronger effect = lower value",0.996
same,normalized growth,"locus YCL016C, strain dcc1, stronger effect = lower value",0.99
same,normalized growth,"locus YCL029C, strain bik1, stronger effect = lower value",0.96
same,normalized growth,"locus YCL061C, strain MRC1, stronger effect = lower value",1.01
same,normalized growth,"locus YCL069W, strain vba3, stronger effect = lower value",0.995
same,normalized growth,"locus YCR088W, strain abp1, stronger effect = lower value",1
same,normalized growth,"locus YDL005C, strain med2, stronger effect = lower value",0.996
same,normalized growth,"locus YDL035C, strain GPR1, stronger effect = lower value",0.945
same,normalized growth,"locus YDL040C, strain nat1, stronger effect = lower value",0.996
same,normalized growth,"locus YDL074C, strain BRE1, stronger effect = lower value",0.926
same,normalized growth,"locus YDL101C, strain DUN1, stronger effect = lower value",0.967
same,normalized growth,"locus YDL185W, strain tfp1, stronger effect = lower value",0.966
same,normalized growth,"locus YDL192W, strain arf1, stronger effect = lower value",0.94
same,normalized growth,"locus YDR001C, strain nth1, stronger effect = lower value",0.992
same,normalized growth,"locus YDR069C, strain doa4, stronger effect = lower value",0.976
same,normalized growth,"locus YDR101C, strain arx1, stronger effect = lower value",0.93
same,normalized growth,"locus YDR137W, strain rgp1, stronger effect = lower value",0.843 (active)
same,normalized growth,"locus YDR159W, strain sac3, stronger effect = lower value",0.954
same,normalized growth,"locus YDR162C, strain NBP2, stronger effect = lower value",0.953
same,normalized growth,"locus YDR195W, strain ref2",1.03
same,normalized growth,"locus YDR297W, strain sur2, stronger effect = lower value",0.983
same,normalized growth,"locus YDR318W, strain mcm21, stronger effect = lower value",0.969
same,normalized growth,"locus YDR334W, strain swr1, stronger effect = lower value",1
same,normalized growth,"locus YDR335W, strain msn5, stronger effect = lower value",1
same,normalized growth,"locus YDR388W, stronger effect = lower value",0.982
same,normalized growth,"locus YDR392W, strain spt3, stronger effect = lower value",0.982
same,normalized growth,"locus YDR502C, strain sam2, stronger effect = lower value",0.983
same,normalized growth,"locus YEL003W, strain gim4, stronger effect = lower value",0.994
same,normalized growth,"locus YEL037C, strain rad23, stronger effect = lower value",1
same,normalized growth,"locus YEL061C, strain CIN8 (second series), stronger effect = lower value",0.997
same,normalized growth,"locus YEL061C, strain CIN8, stronger effect = lower value",0.971
same,normalized growth,"locus YER015W, strain faa2, stronger effect = lower value",0.982
same,normalized growth,"locus YER016W, strain bim1, stronger effect = lower value",0.985
same,normalized growth,"locus YER110C, stronger effect = lower value",0.959
same,normalized growth,"locus YER111C, strain swi4, stronger effect = lower value",1
same,normalized growth,"locus YER155C, strain BEM2 (second series), stronger effect = lower value",1.01
same,normalized growth,"locus YER155C, strain BEM2, stronger effect = lower value",0.998
same,normalized growth,"locus YER167W, strain BCK2, stronger effect = lower value",0.959
same,normalized growth,"locus YFR010W, strain ubp6, stronger effect = lower value",1.01
same,normalized growth,"locus YGL078C, strain dbp3, stronger effect = lower value",1.02
same,normalized growth,"locus YGL086W, strain mad1, stronger effect = lower value",0.979
same,normalized growth,"locus YGL167C, strain pmr1, stronger effect = lower value",0.991
same,normalized growth,"locus YGL173C, strain kem1, stronger effect = lower value",0.994
same,normalized growth,"locus YGL227W, strain vid30, stronger effect = lower value",0.994
same,normalized growth,"locus YGL240W, strain doc1, stronger effect = lower value",0.99
same,normalized growth,"locus YGL248W, strain PDE1, stronger effect = lower value",0.974
same,normalized growth,"locus YGL253W, strain hxk2, stronger effect = lower value",0.994
same,normalized growth,"locus YGR078C, strain PAC10, stronger effect = lower value",0.981
same,normalized growth,"locus YGR135W, strain pre9, stronger effect = lower value",1.03
same,normalized growth,"locus YGR252W, strain gcn5, stronger effect = lower value",0.966
same,normalized growth,"locus YHR013C, strain ard1, stronger effect = lower value",0.968
same,normalized growth,"locus YHR027C, strain rpn1, stronger effect = lower value",0.979
same,normalized growth,"locus YHR030C, strain SLT2, stronger effect = lower value",0.98
same,normalized growth,"locus YHR079C, strain IRE1 (second series), stronger effect = lower value",0.975
same,normalized growth,"locus YHR094C, strain hxt1, stronger effect = lower value",0.967
same,normalized growth,"locus YHR129C, strain ARP1, stronger effect = lower value",0.98
same,normalized growth,"locus YHR142W, strain chs7, stronger effect = lower value",0.999
same,normalized growth,"locus YHR200W, strain rpn10, stronger effect = lower value",0.986
same,normalized growth,"locus YIL066C, strain RNR3, stronger effect = lower value",0.904
same,normalized growth,"locus YIL073C, strain SPO22, stronger effect = lower value",1.01
same,normalized growth,"locus YIL125W, strain kgd1, stronger effect = lower value",0.968
same,normalized growth,"locus YIR030C, strain dcg1, stronger effect = lower value",0.969
same,normalized growth,"locus YJL092W, strain hpr5, stronger effect = lower value",0.999
same,normalized growth,"locus YJL095W, strain BCK1 (second series), stronger effect = lower value",0.985
same,normalized growth,"locus YJL095W, strain BCK1, stronger effect = lower value",0.981
same,normalized growth,"locus YJL115W, strain asf1, stronger effect = lower value",0.994
same,normalized growth,"locus YJL129C, strain trk1, stronger effect = lower value",0.976
same,normalized growth,"locus YJL134W, strain LCB3, stronger effect = lower value",0.975
same,normalized growth,"locus YJL154C, strain vps35, stronger effect = lower value",0.996
same,normalized growth,"locus YJL164C, strain tpk1, stronger effect = lower value",0.991
same,normalized growth,"locus YJL166W, strain qcr8, stronger effect = lower value",0.992
same,normalized growth,"locus YJL168C, strain set2, stronger effect = lower value",0.98
same,normalized growth,"locus YJL187C, strain SWE1 (second series), stronger effect = lower value",0.977
same,normalized growth,"locus YJL187C, strain SWE1, stronger effect = lower value",0.997
same,normalized growth,"locus YJR043C, strain POL32, stronger effect = lower value",0.981
same,normalized growth,"locus YKL009W, strain mrt4, stronger effect = lower value",1.02
same,normalized growth,"locus YKL068W, stronger effect = lower value",0.993
same,normalized growth,"locus YKL085W, strain MDH1 (second series), stronger effect = lower value",1
same,normalized growth,"locus YKL085W, strain MDH1, stronger effect = lower value",1
same,normalized growth,"locus YKL160W, strain elf1, stronger effect = lower value",0.987
same,normalized growth,"locus YKL190W, strain CNB1, stronger effect = lower value",0.975
same,normalized growth,"locus YKR001C, strain vps1, stronger effect = lower value",0.996
same,normalized growth,"locus YKR026C, strain gcn3, stronger effect = lower value",0.989
same,normalized growth,"locus YKR091W, strain srl3, stronger effect = lower value",0.994
same,normalized growth,"locus YLL001W, strain dnm1, stronger effect = lower value",1.01
same,normalized growth,"locus YLL026W, stronger effect = lower value",0.984
same,normalized growth,"locus YLL041C, strain sdh2, stronger effect = lower value",1
same,normalized growth,"locus YLR027C, strain aat2, stronger effect = lower value",0.984
same,normalized growth,"locus YLR039C, strain RIC1, stronger effect = lower value",0.863
same,normalized growth,"locus YLR058C, strain SHM2, stronger effect = lower value",0.949
same,normalized growth,"locus YLR102C, strain apc9, stronger effect = lower value",0.972
same,normalized growth,"locus YLR221C, strain rsa3, stronger effect = lower value",1
same,normalized growth,"locus YLR258W, strain gsy2, stronger effect = lower value",0.988
same,normalized growth,"locus YLR262C, strain YPT6 (second series), stronger effect = lower value",0.905
same,normalized growth,"locus YLR262C, strain YPT6, stronger effect = lower value",0.857
same,normalized growth,"locus YLR268W, strain sec22, stronger effect = lower value",0.911
same,normalized growth,"locus YLR320W, strain mms22, stronger effect = lower value",0.988
same,normalized growth,"locus YLR342W, strain FKS1 (second series), stronger effect = lower value",0.915
same,normalized growth,"locus YLR342W, strain FKS1, stronger effect = lower value",1.01
same,normalized growth,"locus YLR357W, strain rsc2, stronger effect = lower value",1.01
same,normalized growth,"locus YLR370C, strain arc18, stronger effect = lower value",0.992
same,normalized growth,"locus YLR371W, strain rom2, stronger effect = lower value",0.901 (active)
same,normalized growth,"locus YLR384C, strain iki3, stronger effect = lower value",1
same,normalized growth,"locus YLR418C, strain cdc73, stronger effect = lower value",0.952
same,normalized growth,"locus YML016C, strain PPZ1, stronger effect = lower value",0.951
same,normalized growth,"locus YML032C, strain rad52, stronger effect = lower value",0.936
same,normalized growth,"locus YML120C, strain ndi1, stronger effect = lower value",0.99
same,normalized growth,"locus YML124C, strain tub3, stronger effect = lower value",0.973
same,normalized growth,"locus YMR058W, strain fet3, stronger effect = lower value",1.01
same,normalized growth,"locus YMR078C, strain ctf18, stronger effect = lower value",0.974
same,normalized growth,"locus YMR125W, strain sto1, stronger effect = lower value",0.995
same,normalized growth,"locus YMR129W, stronger effect = lower value",0.99
same,normalized growth,"locus YMR205C, strain PFK2, stronger effect = lower value",1.01
same,normalized growth,"locus YMR223W, strain ubp8, stronger effect = lower value",0.984
same,normalized growth,"locus YMR231W, strain pep5, stronger effect = lower value",1.01
same,normalized growth,"locus YMR263W, strain SAP30, stronger effect = lower value",0.975
same,normalized growth,"locus YMR307W, strain GAS1, stronger effect = lower value",0.865
same,normalized growth,"locus YNL067W, strain RPL9B, stronger effect = lower value",1.02
same,normalized growth,"locus YNL071W, strain lat1, stronger effect = lower value",0.999
same,normalized growth,"locus YNL153C, strain GIM3, stronger effect = lower value",0.981
same,normalized growth,"locus YNL209W, strain ssb2, stronger effect = lower value",0.984
same,normalized growth,"locus YNL233W, strain BNI4, stronger effect = lower value",0.984
same,normalized growth,"locus YNL248C, strain rpa49, stronger effect = lower value",0.983
same,normalized growth,"locus YNL250W, strain rad50, stronger effect = lower value",1
same,normalized growth,"locus YNL271C, strain bni1, stronger effect = lower value",0.963
same,normalized growth,"locus YNL298W, strain CLA4, stronger effect = lower value",0.97
same,normalized growth,"locus YNL307C, strain MCK1, stronger effect = lower value",0.961
same,normalized growth,"locus YNL322C, strain KRE1 (second series), stronger effect = lower value",0.989
same,normalized growth,"locus YNR049C, strain mso1, stronger effect = lower value",1
same,normalized growth,"locus YNR052C, strain pop2, stronger effect = lower value",0.977
same,normalized growth,"locus YOL006C, strain TOP1, stronger effect = lower value",0.813
same,normalized growth,"locus YOL012C, strain htz1",1.08
same,normalized growth,"locus YOL147C, strain pex11, stronger effect = lower value",0.971
same,normalized growth,"locus YOR001W, strain rrp6, stronger effect = lower value",1
same,normalized growth,"locus YOR061W, strain CKA2, stronger effect = lower value",0.924
same,normalized growth,"locus YOR069W, strain VPS5, stronger effect = lower value",0.981
same,normalized growth,"locus YOR070C, strain gyp1, stronger effect = lower value",1
same,normalized growth,"locus YOR080W, strain dia2, stronger effect = lower value",1
same,normalized growth,"locus YOR083W, strain WHI5, stronger effect = lower value",0.999
same,normalized growth,"locus YOR106W, strain vam3, stronger effect = lower value",1
same,normalized growth,"locus YOR136W, strain idh2, stronger effect = lower value",0.981
same,normalized growth,"locus YOR144C, strain elg1, stronger effect = lower value",0.973
same,normalized growth,"locus YOR184W, strain ser1, stronger effect = lower value",0.922
same,normalized growth,"locus YOR265W, strain rbl2, stronger effect = lower value",1
same,normalized growth,"locus YOR270C, strain vph1, stronger effect = lower value",0.833
same,normalized growth,"locus YOR290C, strain snf2, stronger effect = lower value",0.974
same,normalized growth,"locus YOR316C, strain cot1, stronger effect = lower value",0.965
same,normalized growth,"locus YPL051W, strain arl3, stronger effect = lower value",0.987
same,normalized growth,"locus YPL055C, strain LGE1, stronger effect = lower value",0.884
same,normalized growth,"locus YPL078C, strain atp4, stronger effect = lower value",1
same,normalized growth,"locus YPL106C, strain sse1, stronger effect = lower value",1
same,normalized growth,"locus YPL240C, strain hsp82, stronger effect = lower value",0.999
same,normalized growth,"locus YPR119W, strain clb2, stronger effect = lower value",0.985
same,normalized growth,"locus YPR141C, strain kar3, stronger effect = lower value",0.972
same,normalized growth,"locus YPR163C, strain tif3, stronger effect = lower value",0.956
same,normalized growth,"locus YPR167C, strain met16, stronger effect = lower value",0.986
same,normalized growth,"strain wtn01, stronger effect = lower value",0.936
